Data on 23 molecules can be found in PubChem BioAssay.

Usually inhibition stands for the relative decrease from the control value, in per cent.

Test [1] is described as follows: antimalarial activity against Dd2 strain (AID 2302;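 active = growth inhibition above 50% at the single 2 µM test dose, taken to imply half-maximal potency below 2 µM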;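 also: 0% = DMSO untreated growth and 100% = chloroquine plus artemisinin killed control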). To be noted: P. falciparum Dd2 in RBCs, LDH growth readout, 72 h; at 2 µM; stronger effect = higher value.
Test [2] can be described thus: human hepatoma cell viability loss – ATP luminescence, cytotoxicity control for P. falciparum antimalarial project, primary screen (AID 2303;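 active = inhibition above 50%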;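 also: 0% = DMSO wells and 100% = digitonin-killed cells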). The note with it: HepG2 viability, 24-48 h, at 10 µM, stronger effect = higher value.
Test [3] concerns the target L-lactate dehydrogenase (Plasmodium falciparum (isolate CDC / Honduras)) (UniProt Q27743). Nature of the test: PfLDH activity inhibition – cell lysate, 3D7 strain, counter-screen for P. falciparum growth inhibition project (AID 2304).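 Also: 0% = vehicle and 100% = reference inhibitor.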 To be noted: P. falciparum 3D7 crude extract, LDH APAD/NBT absorbance; at 2 µM; stronger effect = higher value.
The nature of test [4]: inhibition of 3D7 malaria parasite growth – strain 3D7 (AID 2306).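 Also: 0% = DMSO wells and 100% = chloroquine plus artemisinin control wells.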 The note with it: P. falciparum 3D7 erythrocytic growth, LDH absorbance, 72 h; at 2 µM; stronger effect = higher value.
Test [5] has as its target Calcium-dependent protein kinase 1 (Plasmodium falciparum (isolate 3D7)) (UniProt P62344). Nature of the test: PfCDPK1 kinase inhibitors, biochemical, TCAMS library (AID 1159585; cut-off not given, nearly all actives have IC50 up to about 0.98 µM;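 also: inhibitors leave more ATP so luminescence rises with inhibition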). To be noted: recombinant PfCDPK1, Kinase-Glo ATP depletion luminescence. (In general: In Kinase-Glo more light means more ATP remaining.)
Test [6] deals with Plasmodium falciparum protein kinase 6 (PK6, PF3D7_1337100) (UniProt Q8IDW1). The experiment in a line: PfPK6 kinase inhibitors, biochemical, TCAMS library (AID 1159586). To be noted: recombinant PfPK6, Kinase-Glo ATP depletion luminescence.
The target in test [7] is Protein kinase 7 (PK7), Plasmodium falciparum 3D7 (PF3D7_0213400) (UniProt Q7YTF7). Nature of the test: inhibition of Plasmodium PK7 catalytic activity – biochemical, TCAMS antimalarial set, Kinase-Glo luminescence (AID 1159587). To be noted: recombinant PfPK7, Kinase-Glo ATP depletion luminescence.
In test [8] the target is Calcium-dependent protein kinase 4 (Plasmodium falciparum (isolate 3D7)) (UniProt Q8IBS5). The experiment in a line: PfCDPK4 kinase inhibitors, biochemical, TCAMS library (AID 1159588; cut-off not given, nearly all actives have IC50 up to about 0.91 µM). The note with it: recombinant PfCDPK4, Kinase-Glo ATP depletion luminescence.

Unmarked numbers belong to inactive results. For some of these results: Entries with a potency or affinity are not part of this list. Calls of active or inactive are those of the source. Unless noted, no rule for the calls is given here.

Sequence of Plasmodium falciparum protein kinase 6 (PK6, PF3D7_1337100) (Q8IDW1 1-305): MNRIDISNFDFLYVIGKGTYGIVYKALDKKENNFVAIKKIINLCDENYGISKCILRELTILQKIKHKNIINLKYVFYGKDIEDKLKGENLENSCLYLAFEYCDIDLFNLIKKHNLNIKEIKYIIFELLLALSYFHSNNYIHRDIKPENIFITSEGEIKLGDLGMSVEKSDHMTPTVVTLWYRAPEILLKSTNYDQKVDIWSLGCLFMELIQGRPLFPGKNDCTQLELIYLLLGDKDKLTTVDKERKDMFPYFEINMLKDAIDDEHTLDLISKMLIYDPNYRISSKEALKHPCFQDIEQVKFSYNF
Sequence of L-lactate dehydrogenase (Plasmodium falciparum (isolate CDC / Honduras)) (Q27743 whole entry, looked up): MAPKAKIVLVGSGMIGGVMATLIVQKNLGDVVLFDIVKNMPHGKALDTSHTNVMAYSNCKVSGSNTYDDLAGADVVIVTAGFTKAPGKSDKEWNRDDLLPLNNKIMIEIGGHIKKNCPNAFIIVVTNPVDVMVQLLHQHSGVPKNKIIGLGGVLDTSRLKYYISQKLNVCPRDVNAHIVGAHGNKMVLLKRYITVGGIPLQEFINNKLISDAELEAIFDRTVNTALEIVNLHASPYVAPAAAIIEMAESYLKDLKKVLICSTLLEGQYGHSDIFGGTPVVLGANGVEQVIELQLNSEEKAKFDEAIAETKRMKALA
Sequence of Protein kinase 7 (PK7), Plasmodium falciparum 3D7 (PF3D7_0213400) (Q7YTF7 1-343): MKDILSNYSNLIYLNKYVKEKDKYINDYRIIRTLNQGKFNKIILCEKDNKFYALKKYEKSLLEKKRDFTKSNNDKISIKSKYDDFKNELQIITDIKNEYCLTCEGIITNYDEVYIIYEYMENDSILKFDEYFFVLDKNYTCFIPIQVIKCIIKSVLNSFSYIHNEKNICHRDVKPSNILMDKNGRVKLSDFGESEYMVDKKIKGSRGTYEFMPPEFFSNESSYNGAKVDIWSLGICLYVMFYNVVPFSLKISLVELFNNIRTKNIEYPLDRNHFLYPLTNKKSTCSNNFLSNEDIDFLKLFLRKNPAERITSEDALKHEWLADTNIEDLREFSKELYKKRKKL
Sequence of Calcium-dependent protein kinase 1 (Plasmodium falciparum (isolate 3D7)) (P62344 whole entry, looked up): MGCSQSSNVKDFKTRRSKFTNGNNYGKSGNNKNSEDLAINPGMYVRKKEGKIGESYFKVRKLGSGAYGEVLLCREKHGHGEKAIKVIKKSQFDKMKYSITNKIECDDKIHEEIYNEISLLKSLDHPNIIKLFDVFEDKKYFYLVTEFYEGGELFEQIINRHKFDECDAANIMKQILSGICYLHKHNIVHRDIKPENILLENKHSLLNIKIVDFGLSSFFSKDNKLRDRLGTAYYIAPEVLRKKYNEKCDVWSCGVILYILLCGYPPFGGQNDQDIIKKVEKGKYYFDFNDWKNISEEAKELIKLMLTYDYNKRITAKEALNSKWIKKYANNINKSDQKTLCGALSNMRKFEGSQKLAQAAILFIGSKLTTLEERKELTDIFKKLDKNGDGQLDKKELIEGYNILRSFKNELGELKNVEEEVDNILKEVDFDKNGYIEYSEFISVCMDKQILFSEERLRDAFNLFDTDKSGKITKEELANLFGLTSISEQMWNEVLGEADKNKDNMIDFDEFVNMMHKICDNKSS
Sequence of Calcium-dependent protein kinase 4 (Plasmodium falciparum (isolate 3D7)) (Q8IBS5 whole entry, looked up): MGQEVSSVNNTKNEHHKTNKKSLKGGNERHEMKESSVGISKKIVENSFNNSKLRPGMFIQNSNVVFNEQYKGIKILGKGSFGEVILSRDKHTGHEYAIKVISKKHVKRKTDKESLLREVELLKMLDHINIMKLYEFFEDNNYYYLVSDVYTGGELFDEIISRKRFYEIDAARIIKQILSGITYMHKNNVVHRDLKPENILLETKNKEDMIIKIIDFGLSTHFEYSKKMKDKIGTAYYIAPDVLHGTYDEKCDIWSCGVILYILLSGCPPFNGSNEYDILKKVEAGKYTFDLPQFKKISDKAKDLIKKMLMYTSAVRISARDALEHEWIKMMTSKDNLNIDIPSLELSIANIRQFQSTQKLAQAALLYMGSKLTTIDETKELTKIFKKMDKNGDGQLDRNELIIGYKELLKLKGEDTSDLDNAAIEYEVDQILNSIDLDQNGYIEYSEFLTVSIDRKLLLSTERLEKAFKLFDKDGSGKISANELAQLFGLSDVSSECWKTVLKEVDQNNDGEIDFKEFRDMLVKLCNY

As to `CCOc1c(Br)cc(Cl)cc1CNCCCNc1nc2ccccc2[nH]1`, the growth inhibition is 3% in test [1] and 98% (active) in test [4]. Also, the inhibition is 27% in test [2] and -2% in test [3]. The result in test [5], in test [6], in test [7] and in test [8] was inactive.

For `O=C(Nc1ccc(F)c(F)c1)c1ccc(CN2CCCN(Cc3cccc(F)c3)CC2)cc1`, the growth inhibition in test [1] was 12%; in test [4] it was 83% (active). For the same molecule, the inhibition is 51% (active) in test [2] and -6% in test [3]. In addition, the outcome in test [5], in test [6], in test [7] and in test [8] was inactive.

Turning to `Cc1cc(N[C@@H](Cc2ccccc2)C(=O)NCCOc2ccccc2)nc(NCCc2ccccn2)n1`, the growth inhibition in test [1] is 42%; in test [4], 92% (active). Moreover, the inhibition in test [2] is 12%; in test [3], -2%. Also, the result in test [5], in test [6], in test [7] and in test [8] was inactive.

`CC(C)(C(=O)Nc1ccc(C2CCC(NCC3CC3)CC2)c(Cl)c1)c1cccc(OC(F)F)c1` (centres undefined): the growth inhibition in test [1] was 23%; in test [4], 99% (active). In addition, the inhibition in test [2] was 34%; in test [3], -4%. For the same molecule, the result in test [5], in test [6], in test [7] and in test [8] was inactive.

As to `CC(C)(C)c1ccc(CNC(=O)c2cc(CNC3CCNC3)ccc2O)cc1` (centres undefined), the growth inhibition is 1% in test [1] and 94% (active) in test [4]. The inhibition was 0% in test [2] and -6% in test [3]. Also, the outcome in test [5], in test [6], in test [7] and in test [8] was inactive.

Consider `COc1ccc(NC(=O)[C@H](Cc2ccccc2)Nc2cc(C)nc(NCCc3ccccc3OC)n2)cc1`, for which the growth inhibition in test [1] was 83% (active); in test [4], 100% (active). The inhibition in test [2] is 10%; in test [3], 3%. In addition, the outcome in test [5], in test [6], in test [7] and in test [8] was inactive.

For the molecule `Cc1cccc2[nH]c(-c3cccc(-c4cccc(CN5CCN(c6ccncc6)CC5)c4)c3)nc12`, the values for the growth inhibition in test [1] and in test [4] were 96% (active) and 102% (active), respectively. Besides, the inhibition in test [2] was 47%; in test [3] it was -5%. Besides, the result in test [5], in test [6], in test [7] and in test [8] was inactive.

Consider `COCCn1c(Sc2ccc(C#N)c([N+](=O)[O-])c2)nnc1-c1ccc(N(C)C)cc1`, for which the results for the growth inhibition in test [1] and in test [4] were 66% (active) and 89% (active), respectively. Moreover, the inhibition in test [2] is 2%; in test [3], -6%. In addition, the result in test [5], in test [6], in test [7] and in test [8] was inactive.

As to `O=C(/C=C/c1ccc(I)cc1)NCCCCCN1CCC(c2c[nH]c3ccccc23)CC1`, the growth inhibition in test [1] is 2%; in test [4], 95% (active). The inhibition in test [2] was 43%; in test [3], -4%. The outcome in test [5], in test [6], in test [7] and in test [8] was inactive.

On to `O=C(Nc1ccc(F)c(C(F)(F)F)c1)N[C@H]1CCN(CCCCCNC(=O)[C@@H]2C[C@H]2c2ccc(Cl)c(Cl)c2)C1`, for which the growth inhibition was 0% in test [1] and 90% (active) in test [4]. Moreover, the inhibition was 46% in test [2] and 7% in test [3]. The outcome in test [5], in test [6], in test [7] and in test [8] was inactive.

With `CN1CCN(c2ccnc3ccc(NC(=O)N(C)c4ccc(Cl)c(Cl)c4)cc23)CC1`, the figures for the growth inhibition in test [1] and in test [4] were 85% (active) and 100% (active), respectively. The inhibition in test [2] is 5%; in test [3] it was -3%. For the same molecule, the result in test [5], in test [6], in test [7] and in test [8] was inactive.

As to `COc1ccc2nccc([C@@H](O)CN3CCC(NC(=O)c4cc5c(F)cc(F)cc5[nH]4)CC3)c2c1`, the growth inhibition in test [1] is 98% (active); in test [4], 101% (active). Further, the inhibition was 33% in test [2] and -1% in test [3]. Moreover, the outcome in test [5], in test [6], in test [7] and in test [8] was inactive.

`Cc1cc(N2CCCN(C)CC2)nc(Nc2ccc(Br)cc2)n1`: the growth inhibition in test [1] is 14%; in test [4], 94% (active). The results for the inhibition in test [2] and in test [3] were 8% and 7%, respectively. In addition, the outcome in test [5], in test [6], in test [7] and in test [8] was inactive.

As for `CC(=O)Oc1c(C2CCN(CCCCNC(=O)c3ccc(NC(=O)c4ccc(Cl)cc4)cc3)CC2)ccc2ccccc12`, the growth inhibition was 92% (active) in test [1] and 101% (active) in test [4]. For the same molecule, the inhibition in test [2] is 24%; in test [3], -6%. Moreover, the result in test [5], in test [6], in test [7] and in test [8] was inactive.

In the case of `CC(C)c1ccc(S(=O)(=O)Nc2cccc(CCN3CCC(N4CCCCC4)CC3)c2)cc1`, the growth inhibition in test [1] was 35%; in test [4] it was 101% (active). For the same molecule, the figures for the inhibition in test [2] and in test [3] were 37% and 6%, respectively. Further, the result in test [5], in test [6], in test [7] and in test [8] was inactive.

As to `CN1CCN(c2nsc3ccc(-c4ccc(NC(=O)Nc5cc(C(F)(F)F)ccc5F)cc4)cc23)CC1`, the growth inhibition in test [1] is 64% (active); in test [4], 99% (active). The inhibition was 100% (active) in test [2] and -3% in test [3]. In addition, the result in test [5], in test [6], in test [7] and in test [8] was inactive.

`CCCCCCCN1CC[C@H](NC(=O)Nc2ccnc3ccc(OC)cc23)[C@H](CO)C1`: the growth inhibition in test [1] was 69% (active); in test [4], 94% (active). In addition, the results for the inhibition in test [2] and in test [3] were 23% and -3%, respectively. In addition, the outcome in test [5], in test [6], in test [7] and in test [8] was inactive.

On to `CC(=O)Nc1ccc(OCCN(CC(C)C)c2ccc(C(F)(F)F)c(C#N)c2)c(Cl)c1`, for which the growth inhibition is 95% (active) in test [1] and 96% (active) in test [4]. Also, the inhibition in test [2] is 13%; in test [3], 2%. Moreover, the result in test [5], in test [6], in test [7] and in test [8] was inactive.

Turning to `COc1ccc(C=NNc2cc(C)nc3ccccc23)c2ccccc12`, the results for the growth inhibition in test [1] and in test [4] were 69% (active) and 99% (active), respectively. Also, the figures for the inhibition in test [2] and in test [3] were 26% and -1%, respectively. The outcome in test [5], in test [6], in test [7] and in test [8] was inactive.

`CCNc1cc(C(=O)N[C@@H](Cc2ccccc2)[C@H](O)CNC(C)(C)CCCC(C)C)c(F)c(N2CCCS2(=O)=O)c1`: the values for the growth inhibition in test [1] and in test [4] were 97% (active) and 98% (active), respectively. The inhibition in test [2] is -2%; in test [3], -4%. Also, the outcome in test [5], in test [6], in test [7] and in test [8] was inactive.

Consider `CC(C)(C)C1CC(=O)C[C@@H]2C(=O)N(c3ccc(Br)cc3)C(=O)[C@H]12` (some centres undefined), for which the growth inhibition in test [1] is 7%; in test [4], 94% (active). The inhibition is -2% in test [2] and 1% in test [3]. Further, the outcome in test [5], in test [6], in test [7] and in test [8] was inactive.

As for `Cc1[nH]nc2cc(Nc3ccnc(Nc4cccc(CN5CCOCC5)c4)n3)ccc12`, the growth inhibition in test [1] was -10%; in test [4] it was 83% (active). For the same molecule, the values for the inhibition in test [2] and in test [3] were 33% and -8%, respectively. The result in test [5], in test [6], in test [7] and in test [8] was inactive.

With `O=C(CN(c1cccc(C(F)(F)F)c1)S(=O)(=O)c1ccc(Cl)cc1)NCCC(c1ccccc1)c1ccccc1`, the growth inhibition is 50% (active) in test [1] and 94% (active) in test [4]. The values for the inhibition in test [2] and in test [3] were 14% and -2%, respectively. The outcome in test [5], in test [6], in test [7] and in test [8] was inactive.
